According to the supplement of paper PMC11732987, “Enantioselective OTUD7B fragment discovery through chemoproteomics screening and high-throughput optimisation” (Communications Chemistry, 2025):

Experiments:
Assay in all cases: log2 ratio of Biotin-Ahx-Ub-VS probe labelling (fragment/DMSO); higher = less target engagement (more negative = stronger competition), active = hit call of the paper (q ≤ 0.05, log2 ratio ≤ -1)
Settings in all cases: compound concentration: 200 uM; treatment time: 3 h
OTUD6B = target: T1, OTUD6B (UniProt Q8N6M0)
T1 sequence (whole entry): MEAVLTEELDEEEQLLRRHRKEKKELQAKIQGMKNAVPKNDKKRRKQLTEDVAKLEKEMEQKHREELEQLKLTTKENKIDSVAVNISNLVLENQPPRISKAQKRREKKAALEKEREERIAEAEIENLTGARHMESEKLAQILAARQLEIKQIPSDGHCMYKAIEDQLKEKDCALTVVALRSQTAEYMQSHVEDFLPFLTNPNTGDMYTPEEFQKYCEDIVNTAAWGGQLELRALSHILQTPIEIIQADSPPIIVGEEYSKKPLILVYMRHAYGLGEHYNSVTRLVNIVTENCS
Procedure, shortened: (§1)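 HEK293T lysate (495 µg per sample, in Tris/CHAPS/IGEPAL buffer with protease inhibitors) was exposed in triplicate for 3 h to fragment at 200 µM or to vehicle, then to Biotin-Ahx-Ub-VS at 0.5 µM final for 1 h. Labelled DUBs were enriched on NeutrAvidin, digested with LysC and trypsin, and analysed by diaPASEF LC-MS/MS. Spectronaut label-free quantities were normalised to the global median, and values are average log2 ratios of fragment over vehicle from an unpaired t-test. Only proteins with ≥2 unique peptides were used.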

OTUD7B = target: T2, OTUD7B (UniProt Q6GQQ9)
T2 sequence (whole entry): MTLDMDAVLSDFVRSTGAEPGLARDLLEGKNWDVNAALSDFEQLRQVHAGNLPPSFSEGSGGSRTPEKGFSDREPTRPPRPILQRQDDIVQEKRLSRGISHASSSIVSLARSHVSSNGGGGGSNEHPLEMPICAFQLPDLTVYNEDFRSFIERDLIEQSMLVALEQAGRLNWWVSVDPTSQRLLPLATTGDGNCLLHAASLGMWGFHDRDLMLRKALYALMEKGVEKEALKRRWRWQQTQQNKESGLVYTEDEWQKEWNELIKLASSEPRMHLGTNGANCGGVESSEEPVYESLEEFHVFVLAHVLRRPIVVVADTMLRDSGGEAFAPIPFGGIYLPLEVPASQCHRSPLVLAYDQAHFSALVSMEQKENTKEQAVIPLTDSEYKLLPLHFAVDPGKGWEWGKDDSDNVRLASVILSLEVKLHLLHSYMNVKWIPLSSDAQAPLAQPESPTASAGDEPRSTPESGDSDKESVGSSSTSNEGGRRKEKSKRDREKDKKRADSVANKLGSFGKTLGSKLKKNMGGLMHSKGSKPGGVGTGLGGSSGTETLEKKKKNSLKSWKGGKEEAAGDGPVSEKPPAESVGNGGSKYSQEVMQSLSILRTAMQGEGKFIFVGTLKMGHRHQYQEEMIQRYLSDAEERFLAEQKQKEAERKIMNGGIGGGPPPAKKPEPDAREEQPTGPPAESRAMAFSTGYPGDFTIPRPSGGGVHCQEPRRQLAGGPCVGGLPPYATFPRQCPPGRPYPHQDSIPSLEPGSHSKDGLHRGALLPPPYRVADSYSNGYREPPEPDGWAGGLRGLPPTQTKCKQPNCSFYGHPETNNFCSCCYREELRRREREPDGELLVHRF
Procedure, shortened: as §1

PRPF8 = PRPF8 (UniProt Q6P2Q9)
Procedure, shortened: as §1

PSMD7 = target: T3, PSMD7 (UniProt P51665)
T3 sequence (whole entry): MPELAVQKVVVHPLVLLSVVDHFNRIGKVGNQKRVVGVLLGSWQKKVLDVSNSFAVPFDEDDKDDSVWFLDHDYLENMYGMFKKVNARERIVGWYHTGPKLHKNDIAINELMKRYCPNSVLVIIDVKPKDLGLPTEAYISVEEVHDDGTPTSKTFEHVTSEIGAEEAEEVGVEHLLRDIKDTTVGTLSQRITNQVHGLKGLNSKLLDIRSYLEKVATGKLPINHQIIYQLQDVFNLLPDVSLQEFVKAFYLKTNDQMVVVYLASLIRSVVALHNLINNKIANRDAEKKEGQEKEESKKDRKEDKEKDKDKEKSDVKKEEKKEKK
Procedure, shortened: as §1

UCHL1 = UCHL1 (UniProt P09936)
Procedure, shortened: as §1

UCHL3 = target: T4, UCHL3 (UniProt P15374)
T4 sequence (whole entry): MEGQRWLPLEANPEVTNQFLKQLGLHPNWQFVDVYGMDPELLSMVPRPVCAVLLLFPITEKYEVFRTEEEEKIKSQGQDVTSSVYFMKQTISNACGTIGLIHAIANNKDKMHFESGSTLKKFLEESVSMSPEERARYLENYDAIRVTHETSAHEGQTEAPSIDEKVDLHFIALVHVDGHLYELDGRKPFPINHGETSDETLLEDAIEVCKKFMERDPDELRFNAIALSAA
Procedure, shortened: as §1

UCHL5 = target: T5, UCHL5 (UniProt Q9Y5K5)
T5 sequence (whole entry): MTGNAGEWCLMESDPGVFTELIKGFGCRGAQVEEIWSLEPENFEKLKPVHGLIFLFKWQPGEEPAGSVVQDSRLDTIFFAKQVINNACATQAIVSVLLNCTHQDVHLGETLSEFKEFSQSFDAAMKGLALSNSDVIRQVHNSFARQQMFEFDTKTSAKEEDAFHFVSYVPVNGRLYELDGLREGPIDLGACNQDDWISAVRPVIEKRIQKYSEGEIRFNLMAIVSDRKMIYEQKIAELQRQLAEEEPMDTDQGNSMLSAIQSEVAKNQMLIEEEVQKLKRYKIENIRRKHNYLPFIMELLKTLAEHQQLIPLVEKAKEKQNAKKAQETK
Procedure, shortened: as §1

USP10 = USP10 (UniProt Q14694)
Procedure, shortened: as §1

USP15 = target: T6, USP15 (UniProt Q9Y4E8)
T6 sequence (whole entry): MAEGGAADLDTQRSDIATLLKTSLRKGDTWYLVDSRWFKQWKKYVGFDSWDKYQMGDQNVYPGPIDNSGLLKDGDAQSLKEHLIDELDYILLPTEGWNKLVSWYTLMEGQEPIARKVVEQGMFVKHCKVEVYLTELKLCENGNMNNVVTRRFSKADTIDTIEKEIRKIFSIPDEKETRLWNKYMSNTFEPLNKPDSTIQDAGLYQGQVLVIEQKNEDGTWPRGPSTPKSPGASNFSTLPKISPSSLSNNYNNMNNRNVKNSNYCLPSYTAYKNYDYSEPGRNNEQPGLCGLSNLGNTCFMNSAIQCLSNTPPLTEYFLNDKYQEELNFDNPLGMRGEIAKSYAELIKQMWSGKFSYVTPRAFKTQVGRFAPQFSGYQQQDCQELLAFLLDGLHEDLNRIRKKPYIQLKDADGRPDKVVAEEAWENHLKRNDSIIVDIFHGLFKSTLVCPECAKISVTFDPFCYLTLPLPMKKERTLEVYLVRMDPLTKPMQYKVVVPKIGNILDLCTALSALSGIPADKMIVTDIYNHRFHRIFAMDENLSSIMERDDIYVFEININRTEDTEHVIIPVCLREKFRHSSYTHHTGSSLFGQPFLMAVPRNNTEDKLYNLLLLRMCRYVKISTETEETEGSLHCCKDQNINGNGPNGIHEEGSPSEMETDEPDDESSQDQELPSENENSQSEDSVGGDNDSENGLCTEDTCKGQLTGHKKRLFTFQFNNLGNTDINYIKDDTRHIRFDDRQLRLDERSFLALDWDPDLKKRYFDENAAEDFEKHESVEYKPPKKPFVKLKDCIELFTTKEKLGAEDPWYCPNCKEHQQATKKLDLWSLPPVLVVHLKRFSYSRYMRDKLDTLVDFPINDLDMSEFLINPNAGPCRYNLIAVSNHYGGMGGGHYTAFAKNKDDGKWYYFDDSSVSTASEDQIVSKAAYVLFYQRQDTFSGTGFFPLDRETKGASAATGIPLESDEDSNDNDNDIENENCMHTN
Procedure, shortened: as §1

USP16 = USP16 (UniProt Q9Y5T5)
Procedure, shortened: as §1

Measured: log2 ratio of Biotin-Ahx-Ub-VS probe labelling

Chain of UCHL1 (P09936 whole entry, looked up): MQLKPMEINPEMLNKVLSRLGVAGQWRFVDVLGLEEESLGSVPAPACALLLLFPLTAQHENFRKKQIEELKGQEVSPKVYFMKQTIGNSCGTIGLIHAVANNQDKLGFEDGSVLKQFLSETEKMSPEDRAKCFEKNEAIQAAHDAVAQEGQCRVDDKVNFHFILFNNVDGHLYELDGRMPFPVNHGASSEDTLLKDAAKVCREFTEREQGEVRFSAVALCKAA
Chain of USP16 (Q9Y5T5 whole entry, looked up): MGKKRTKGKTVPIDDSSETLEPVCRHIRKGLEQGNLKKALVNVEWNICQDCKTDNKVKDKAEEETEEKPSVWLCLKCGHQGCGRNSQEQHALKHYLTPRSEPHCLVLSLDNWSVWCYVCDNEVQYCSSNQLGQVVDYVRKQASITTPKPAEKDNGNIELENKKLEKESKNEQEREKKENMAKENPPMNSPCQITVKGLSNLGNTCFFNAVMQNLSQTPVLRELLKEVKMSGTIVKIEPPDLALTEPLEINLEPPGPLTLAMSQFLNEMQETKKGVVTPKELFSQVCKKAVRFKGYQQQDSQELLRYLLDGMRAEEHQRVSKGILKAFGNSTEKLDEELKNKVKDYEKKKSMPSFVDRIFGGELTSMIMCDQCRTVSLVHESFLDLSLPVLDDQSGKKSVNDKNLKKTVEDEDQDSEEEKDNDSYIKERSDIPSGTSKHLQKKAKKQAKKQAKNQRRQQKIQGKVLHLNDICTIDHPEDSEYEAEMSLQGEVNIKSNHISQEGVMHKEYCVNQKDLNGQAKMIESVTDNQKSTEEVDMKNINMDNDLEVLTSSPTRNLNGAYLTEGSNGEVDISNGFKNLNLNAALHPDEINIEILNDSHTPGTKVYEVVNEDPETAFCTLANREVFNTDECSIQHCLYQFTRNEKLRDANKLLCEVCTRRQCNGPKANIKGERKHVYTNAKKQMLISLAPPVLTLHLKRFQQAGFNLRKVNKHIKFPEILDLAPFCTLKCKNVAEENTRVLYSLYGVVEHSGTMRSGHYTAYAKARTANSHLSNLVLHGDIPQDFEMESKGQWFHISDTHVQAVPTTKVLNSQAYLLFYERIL
Chain of USP10 (Q14694 whole entry): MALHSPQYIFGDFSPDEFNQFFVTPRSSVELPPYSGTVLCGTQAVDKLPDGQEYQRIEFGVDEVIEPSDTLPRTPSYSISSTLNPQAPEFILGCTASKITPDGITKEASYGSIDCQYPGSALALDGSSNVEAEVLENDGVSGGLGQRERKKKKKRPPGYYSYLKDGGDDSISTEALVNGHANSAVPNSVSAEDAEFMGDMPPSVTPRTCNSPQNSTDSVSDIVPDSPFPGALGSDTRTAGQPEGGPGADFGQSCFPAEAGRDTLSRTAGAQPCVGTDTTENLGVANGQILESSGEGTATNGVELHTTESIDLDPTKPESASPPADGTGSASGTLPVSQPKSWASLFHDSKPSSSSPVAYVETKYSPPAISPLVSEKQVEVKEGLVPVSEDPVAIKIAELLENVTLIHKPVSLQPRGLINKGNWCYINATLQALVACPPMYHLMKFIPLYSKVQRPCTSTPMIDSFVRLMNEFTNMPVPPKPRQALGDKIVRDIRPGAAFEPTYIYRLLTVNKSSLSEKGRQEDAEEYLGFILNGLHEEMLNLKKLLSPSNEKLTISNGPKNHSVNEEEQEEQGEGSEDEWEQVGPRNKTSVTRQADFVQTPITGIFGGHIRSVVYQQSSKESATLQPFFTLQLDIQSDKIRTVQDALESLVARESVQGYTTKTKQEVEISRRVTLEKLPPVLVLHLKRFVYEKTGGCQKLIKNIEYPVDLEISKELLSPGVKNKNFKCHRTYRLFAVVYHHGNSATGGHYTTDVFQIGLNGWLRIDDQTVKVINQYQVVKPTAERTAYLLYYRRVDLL

Cc1cnc2[nH]cc(CCNC(=O)CCl)c2c1
inactive: OTUD6B 0.00839 | OTUD7B -0.562 | PRPF8 -0.0916 | PSMD7 -0.297 | UCHL1 -0.85 | UCHL3 0.0619 | UCHL5 -0.065 | USP10 -0.0977 | USP15 -0.336 | USP16 0.0147
